GALK inhibitor: galactokinase (human) inhibition | P51570 | AID 1868 | Purified GALK, Kinase-Glo residual ATP luminescence | Potency, µM (top dose mostly 57.5 µM), actives largely listed as inhibitors | 270,000 compounds, 0.007% hits
Target sequence (P51570 whole entry, looked up): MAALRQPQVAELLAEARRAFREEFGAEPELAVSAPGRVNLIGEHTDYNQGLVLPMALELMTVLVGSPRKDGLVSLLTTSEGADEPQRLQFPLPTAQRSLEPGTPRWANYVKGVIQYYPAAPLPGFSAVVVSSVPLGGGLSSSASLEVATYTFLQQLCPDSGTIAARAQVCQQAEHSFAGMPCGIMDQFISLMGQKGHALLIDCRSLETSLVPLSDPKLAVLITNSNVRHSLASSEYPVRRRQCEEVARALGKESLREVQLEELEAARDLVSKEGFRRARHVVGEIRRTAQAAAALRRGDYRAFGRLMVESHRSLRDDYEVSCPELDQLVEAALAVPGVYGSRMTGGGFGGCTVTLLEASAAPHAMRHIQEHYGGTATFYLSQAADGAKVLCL
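Galactose (100 uM) and ATP (35 uM) were turned over by 5 nM GALK for 1 h at RT. Kinase-Glo Plus then converted the remaining ATP into a luminescent signal.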
PKM2 activator: increases activity of human pyruvate kinase M2 | purified PKM2, Kinase-Glo ATP luminescence, activation; response scale: 0% is enzyme alone, no compound | 260,000 compounds, 0.34% hits | AID 1631 | Potency, µM (top dose mostly 57.5 µM), hits mostly activators; further: nearly all actives have a fitted effect of over 55% in size
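Kinase-Glo luminescence reports ATP generated from ADP (0.1 mM) and PEP (0.5 mM) by purified hPK-M2 after 1 h at room temperature, pH 7.2 imidazole buffer; intermediate enzyme activity allows detecting inhibitors and activators.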
rTrxR1 inhibitor: rat TrxR1 inhibition; O89049; recombinant rTrxR1, NADPH fluorescence consumption, selenite substrate; Potency, µM (highest dose often 114 µM), actives largely listed as inhibitors; 390,000 compounds, 1% hits; further: nearly all actives have a fitted effect of over 65% in size
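Rat TrxR1 (90 nM in the dispensed reagent) was pre-reduced with 400 uM NADPH for 5 min at room temperature, then incubated with compound for 15 min. After 400 uM selenite was added, NADPH fluorescence (Ex 340/Em 450 nm) was followed for 8 min.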
TrxR1 substrate: is turned over as a substrate by rat TrxR1 | 390,000 compounds, 0.01% hits | purified TrxR1 substrate turnover, NADPH consumption readout | Potency, µM (highest dose often 114 µM) | O89049; further: nearly all actives have a fitted effect of over 50% in size
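Rat TrxR1, dispensed at 90 nM, was prereduced with 400 uM NADPH (final) for 5 min at ~22 deg C, then incubated with compound 15 min before 400 uM selenite. A first-read NADPH fluorescence drop versus no-compound background flagged substrates.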
PI4K2A block: inhibitors of human PI4K2A. Q9BTU6. purified PI4K2A, ADP-Glo luminescence, 1 h; active compounds read low. activity change, negative = inhibition, % at 76.9 µM. 420,000 compounds, 0.13% hits. AID 1346378; in the data active means activity change below about -50%; inconclusive means mostly about -30% to -49%
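In this quantitative HTS, ADP production by PI4K2A was quantified luminescently after 1 h at ambient temperature; 100 microM adenosine served as plate-quality control.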
A number is an active result; . = inactive; ? = inconclusive; / = no result shown; ! = not confirmed by another sample; [ ] = dose if it differs, or a comment. In the library only some 1.2% were active in any assay of this set; here they are far more common. Unless noted, the call rests on the fitted dose curve; in most records, active means well fitted curve in the direction sought with a large enough effect; inconclusive means small, poorly fitted or top-dose-only effect, or another doubt; inactive means no such curve, though single readings can be large; an effect the other way counts as inactive or inconclusive.

SMILES	GALK inhibitor	PKM2 activator	rTrxR1 inhibitor	TrxR1 substrate	PI4K2A block
Cc1ccc(-c2cc(C(=O)Nc3cccnc3)c3ccccc3n2)o1	.	.	8.9µM	.	.
CC1=NOC(=O)/C1=C\c1ccc(-c2ccc(Br)cc2C(=O)O)o1	.	.	.	.	.
CCc1cc(SC#N)cc(CC)c1NC(=O)CCl	/	.	25µM	.	.
CN(C)CCCN(C(=O)CCOc1ccccc1)c1nc2ccc(F)cc2s1	.	.	0.631µM	.	.
CN1C2CCCC1CC(NC(=O)c1nn(C)c3ccccc13)C2 (stereo unspecified)	/	/	.	.	.
CC1CCN(S(=O)(=O)c2ccc3c(c2)N(CC(=O)O)C(=O)CO3)CC1	/	/	.	.	.
COc1ccc(-c2noc(CSc3nnc(-c4ccncc4)n3-c3ccc(OC)cc3)n2)cc1	/	/	.	.	.
CCCCCc1ccc(-c2n[nH]c(=O)c3ccccc23)cc1	/	/	/	/	.
CCCC(=O)C1=C(c2ccccc2)C(C#N)(C#N)C(C#N)=C1N	.	.	13µM	.	.
CNC(=S)N1N=C(c2ccc(C)cc2)CC1c1ccc(OC)cc1 (stereo unspecified)	.	22.4µM	.	.	.
COc1ccccc1-c1ccc(/C=C2\C=CC(=O)O2)o1	.	.	14.1µM	.	.
COC(=O)c1ccc(NC(=O)c2nc(S(=O)(=O)Cc3ccccc3F)ncc2Cl)cc1	/	/	8.9µM	.	/
O=C(c1nc[nH]c1C(=O)N1CCc2ccccc2C1)N1CCc2ccccc2C1	/	/	.	.	.
O=C(NNc1ccccc1[N+](=O)[O-])Nc1ccc(Cl)c(Cl)c1	.	.	.	.	.
O=C(CSc1cccc2cccnc12)Nc1cccc(S(=O)(=O)N2CCOCC2)c1	.	.	.	.	.
Cn1c(SCc2ccccc2Cl)nc2c([nH]c3ccccc32)c1=O	/	/	.	.	.
O=C(CSc1nnc(-c2ccccc2)n1-c1ccccc1)Nc1ccc(Oc2ccccc2)cc1	/	/	/	/	.
O=C(NCc1ccccc1)NC1COc2ccccc2C1 (stereo unspecified)	/	/	.	.	.
N/C(=N\OC(=O)c1ccc(Cl)cc1Cl)c1ccccn1	.	.	.	.	.
COc1ccc(N2C(=O)CC(Sc3nnnn3-c3ccc(F)cc3)C2=O)cc1 (stereo unspecified)	.	28.2µM	?	.	.
CC(C)C(=O)N1CC[C@H]2[C@H](CCCN2Cc2ccc(F)cc2)C1	/	/	/	/	.
COC(=O)c1ccccc1NC(=O)CN(CCc1ccccc1)S(C)(=O)=O	.	.	.	.	.
CS(=O)(=O)c1ccc(C(=O)OCC(=O)Nc2cccnc2Cl)cc1[N+](=O)[O-]	/	/	2.5µM	.	.
Cc1cccc(NC(=O)c2ccc(F)c(S(=O)(=O)NCc3ccco3)c2)c1	.	/	79µM	.	.
O=C(Nc1ccc(C(F)(F)F)cc1)OC1CCC12CCCCC2 (stereo unspecified)	/	/	/	/	.
SMILES	GALK inhibitor	PKM2 activator	rTrxR1 inhibitor	TrxR1 substrate	PI4K2A block
CCOC(=O)c1cc(C)sc1/N=C/C1=C(O)CCCC1=O	.	.	20µM	.	.
O=C1COc2ccc(-c3cc(-c4ccccc4)c4c(n3)-c3cc(Cl)ccc3OC4)cc2N1	/	/	.	.	.
CCCCNS(=O)(=O)/C=C/c1ccc(OC)cc1CNC(=O)OC(C)(C)C	/	/	/	/	.
O=c1c(C(c2ccc(F)cc2)c2c(O)nc3n(c2=O)CCS3)c(O)nc2n1CCS2	.	.	13µM	.	.
CCc1nnc(NC(=O)c2nc(Cl)ccc2Cl)s1	.	/	.	.	.
CC(C)(C)c1ccc(S(=O)(=O)/C=C/C#N)cc1	/	/	2.1µM!	.	.
O=C(CCN1CCC2CCC(C2)C1)c1ccc(F)cc1 (stereo unspecified)	/	/	1.58µM	.[11.4 µM]	.
COc1ccc(NC(=S)Nc2ncccc2C)cc1OC	.	.	.	.	.
[N-]=[N+]=CC(=O)C(Cc1ccccc1)N1C(=O)c2ccccc2C1=O (stereo unspecified)	.	11µM	.	.	.
Cc1cc(C#Cc2c(-c3ccccc3)n(C)c3ccccc23)ccc1F	/	.	35µM	.	.
Cc1ccc(NC(=O)C2CCCN2S(=O)(=O)c2cccnc2)cc1C (stereo unspecified)	/	/	/	/	.
O=C(COc1ccccc1)N(Cc1cccnc1)c1nc2ccc(F)cc2s1	/	/	.	.	.
CCOc1ccc(NC(=O)c2nc(S(=O)(=O)Cc3ccccc3F)ncc2Cl)cc1	/	/	1.8µM	.	.
Cc1cc([N+](=O)[O-])ccc1N	/	/	.	.	.
O=C1ON=C(c2cccc([N+](=O)[O-])c2)/C1=C/c1ccc(O)cc1	.	.	7.9µM	.	.
Cc1cccc(-c2n[nH]c(=S)n2-c2ccccc2)c1[N+](=O)[O-]	.	?	?	.	.
O=C(NP(=O)(N1CCCC1)N1CCCC1)C1=C(N2CCOCC2)/C(=C/c2cccc([N+](=O)[O-])c2)CC1	.	.	.	.	.
O=C(CSc1ccc(F)cc1)N1CCC(c2nc3ccccc3s2)CC1	.	20µM	.	.	.
COc1cc(C#Cc2c(-c3ccccc3)n(C)c3ccccc23)cc(OC)c1	/	.	45µM	.	.
Cc1ccc(NS(=O)(=O)c2ccc3c(c2)c(=O)n(C)c(=O)n3C)cc1F	.	4.5µM	.	.	.
CCSc1nnc(NC(=O)c2nc(S(=O)(=O)Cc3ccc(F)cc3)ncc2Cl)s1	.	/	25µM	.	.
CCCCN1CCS(=O)(=O)N(Cc2ccc(Cl)cc2)C(C(=O)OC)C1 (stereo unspecified)	/	/	/	/	.
CS(=O)(=O)c1ccc(C(=O)OCC(=O)NC(=O)C2COc3ccccc3O2)cc1[N+](=O)[O-] (stereo unspecified)	/	/	8.9µM	.	.
CCCc1nc2sc3c(SCC(=O)NCc4ccco4)ncnc3c2c2c1CCC2	.	.	45µM	.	.
COc1cccc(C(=O)O/N=C(\N)c2ccccn2)c1	.	.	.	.	-72.7
SMILES	GALK inhibitor	PKM2 activator	rTrxR1 inhibitor	TrxR1 substrate	PI4K2A block
CC(C)C(NC(=O)c1ccccc1)C(=O)OCC(=O)N1CCCC1 (stereo unspecified)	/	/	.	.	.
CSC1=NC2(CCN(C(=O)NC3CCCCC3)CC2)N=C1c1ccc(C)c(C)c1	/	/	.	.	.
CCC(=O)NC(=S)Nc1ccccc1C(=O)OC	.	.	50µM	.	.
O=C1CCC(C(=O)N2CCSCC2)CN1Cc1ccc(Cl)cc1 (stereo unspecified)	.	/	44.7µM	.	.
O=S(=O)(c1ccc2c(c1)OCCO2)N1CCN(c2nc(-c3ccccc3)nc3ccccc23)CC1	/	/	.	.	/
CCOC(=O)C1CCN(C(=O)Nc2ccc3nc(-c4ccco4)c(-c4ccco4)nc3c2)CC1	.	.	3.2µM	.	?
COc1ccc(-n2c(-c3cccc(C)c3[N+](=O)[O-])n[nH]c2=S)cc1	.	11µM	.	.	.
CC(=O)Nc1ccc(NC(=O)CCn2c(=S)oc3ccccc32)cc1	.	.	.	.	.
CSc1nnc(NC(=O)c2nc(S(=O)(=O)Cc3cccc(C)c3)ncc2Cl)s1	.	/	?	.	.
COc1ccc(-n2c(COc3ccc(Cl)cc3)nnc2SCC(=O)Nc2ccc(Oc3ccccc3)cc2)cc1	/	/	/	/	.

Screening data as filed in PubChem.
